For 17 compounds, growth results are on record in PubChem BioAssay (NCI).

Common to all, as to assay: NCI-60 one-dose screen, 48 h (100 = growth as untreated, 0 = no growth, -100 = all killed)
What all share (details): 10 µM unless noted

Assay [1] relates to BT-549 breast.
Assay [2] concerns MDA-MB-435 melanoma.
The test system of assay [3] is SW-620 colon.
The test system of assay [4] is MCF7 breast.
Assay [5] relates to HCT-116 colon.
Assay [6] has as its system HCC-2998 colon.
Assay [7] deals with KM12 colon.

SMILES strings stand for the structures. The panel holds about 83,000 compounds, 20% with a hit somewhere; the sample as a whole holds those more often.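 Each cell line was grown in a 96-well plate and treated with one concentration of compound for 48 hours. Values below 10 were considered active.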 A number with no mark means an inactive call. Activity calls are given as the source filed them.

Regarding `O=C(O)c1cn(C2CC2)c2cc(N3CCN(C(=O)CSc4nnc(-c5ccc(Cl)cc5)n4-c4ccccc4)CC3)c(F)cc2c1=O`, the growth in assay [1] was 99.1%; in assay [2], 102%; in assay [3], 109%; in assay [4], 110%; in assay [5], 103%; in assay [6], 102%. The growth in assay [7] was 103%.
As for `CCCCN(CCCC)CC(CN(CC)CC)OC(=O)Nc1ccccc1` (centres undefined), the growth in assay [1] was 88.4%; in assay [2] it was 102%; in assay [3] it was 74.1%; in assay [4], 79.4%; in assay [5] it was 56.5%; in assay [6], 85.1%. The growth in assay [7] is 93.9%.
Turning to `O=C1C(=O)c2c(nc3ccc(Br)cn23)-c2ccccc21`, the growth in assay [1] was -86.8% (active); in assay [2], -94% (active); in assay [3], -79.6% (active); in assay [4], -54.1% (active); in assay [5], -88.9% (active); in assay [6], -82.5% (active). The growth in assay [7] is -41.5% (active).
`CCOc1ccc(C2N(c3cc(OC)c(OC)c(OC)c3)C(=O)C2(F)F)cc1` (centres undefined): the growth is 44.2% in assay [1]; 16.8% in assay [2]; 25.5% in assay [3]; 17.2% in assay [4]; 8.92% (active) in assay [5]; 81.7% in assay [6]. Also, the growth in assay [7] is 28%.
In the case of `COC(=O)/C=C1\SC(=Nc2cccc(OC)c2)N(CCc2c[nH]c3ccccc23)C1=O`, the growth in assay [1] is 52.3%; in assay [2] it was 62.5%; in assay [3] it was 78.2%; in assay [4] it was 25.8%; in assay [5], 50.1%; in assay [6] it was 97%. In assay [7], the growth was 48.3%.
As for `C=CCn1c(SCC(=O)Nc2ccc(C(=O)/C=C/c3cc(OC)c(OC)c(OC)c3)cc2)nnc1-c1ccccc1`, the growth is 95.5% in assay [1]; 50% in assay [2]; 73.2% in assay [3]; 13.6% in assay [4]; 15.8% in assay [5]; 108% in assay [6]. Moreover, the growth in assay [7] was 54.4%.
For `COc1ccc(/C(=N\O)c2cc(C)c(OC)c(C)c2)cc1O`, the growth in assay [1] is 19.3%; in assay [2] it was -23.8% (active); in assay [3], 31%; in assay [4], 19.1%; in assay [5], 6.63% (active); in assay [6] it was 26.2%. Moreover, the growth in assay [7] was 14.8%.
Regarding `COc1ccc(-n2cc(COc3ccc4c5ccnc(C)c5n(CC(C)C)c4c3)nn2)cc1`, the growth was 66% in assay [1]; 87.3% in assay [2]; 78.9% in assay [3]; 54.3% in assay [4]; 50.5% in assay [5]; 85.1% in assay [6]. The growth in assay [7] is 80.2%.
Take `O=C(CN1N=C(c2ccc(F)cc2)CCC1=O)Nc1nccs1`: the growth in assay [1] is 101%; in assay [2] it was 102%; in assay [3] it was 91.6%; in assay [4] it was 93.8%; in assay [5] it was 104%; in assay [6] it was 97.6%. Also, in assay [7], the growth is 107%.
On to `O=C(Nc1nccs1)c1noc2ccccc12`, for which the growth in assay [1] was 102%; in assay [2] it was 105%; in assay [3], 98.8%; in assay [4], 63.9%; in assay [5], 93.8%; in assay [6], 105%. Besides, the growth in assay [7] was 94.3%.
As for `O=C1Nc2ccccc2C12C=C(c1ccccc1)Nc1c2c(-c2ccccc2)nn1-c1ccccc1` (centres undefined), the growth in assay [1] is 70.1%; in assay [2] it was 65.1%; in assay [3] it was 75.6%; in assay [4], 39%; in assay [5], 48.6%; in assay [6], 72.3%. Also, the growth in assay [7] was 56.1%.
Turning to `CCOC(=O)C1=C(C)n2nc(CC#N)c(C#N)c2NC1c1ccc(CC)cc1` (centres undefined), the growth in assay [1] was 85.4%; in assay [2], 98.5%; in assay [3] it was 97.6%; in assay [4] it was 88.7%; in assay [5] it was 95.4%; in assay [6], 97.6%. For the same compound, the growth in assay [7] was 97%.
Turning to `C=C(C)[C@@H]1CC[C@]2(C(=O)OCCOCCOCC[P+](c3ccccc3)(c3ccccc3)c3ccccc3)CC[C@]3(C)[C@H](CC[C@@H]4[C@@]5(C)CC[C@H](C)C(C)(C)[C@@H]5CC[C@]43C)[C@@H]12`, the growth in assay [1] was -93% (active); in assay [2] it was -93.7% (active); in assay [3], -83.5% (active); in assay [4] it was -77% (active); in assay [5] it was -88.4% (active); in assay [6], -85.5% (active). Besides, the growth in assay [7] was -81.3% (active).
Take `COc1cccc(C(=O)OCCn2nc3c4c(cccc42)C(=O)c2ccccc2-3)c1O`: the growth in assay [1] is 52.8%; in assay [2] it was 6.92% (active); in assay [3], 20.9%; in assay [4], 18.4%; in assay [5] it was 29.6%; in assay [6], 80.3%. In addition, the growth in assay [7] was 29%.
In the case of `COc1cccc2c1-c1ccccc1C2=O`, the growth in assay [1] is -0.0616% (active); in assay [2] it was -48.2% (active); in assay [3], 26.7%; in assay [4], 24%; in assay [5], 12.9%; in assay [6], 30.8%. In addition, in assay [7], the growth is 36%.
For the compound `O=C1CCc2ccccc2N1`, the growth is 107% in assay [1]; 97.6% in assay [2]; 102% in assay [3]; 96.6% in assay [4]; 101% in assay [5]; 84.8% in assay [6]. The growth in assay [7] was 96.6%.
Consider `Cc1c(C(=O)Nc2nc3ccccc3[nH]2)cnn1-c1ccccn1`, for which the growth is 111% in assay [1]; 108% in assay [2]; 107% in assay [3]; 95.6% in assay [4]; 97.3% in assay [5]; 97.3% in assay [6]. Further, the growth in assay [7] was 103%.
